{"source": "PubChem BioAssay AID1950", "about": "(The Scripps Research Institute Molecular Screening Center, 2009)", "note": "Among all 300,000 compounds or so, about 1,000 (0.33%) were called active. Only a selection was taken, and actives are over-represented in it overall. Values without a mark were called inactive. Rule as the data show it: active = inhibition above about 28%; inactive = the rest.", "data": [{"tested_on": "EBNA-1 (Epstein-Barr virus nuclear antigen 1), Human herpesvirus 4", "assay": "EBNA-1 DNA-binding inhibitors, primary screen, biochemical, fluorescence polarization (AID 1950)", "conditions": "at 14.8 µM, hits give high values", "values": [{"molecule": "C=CCOC(=O)C1=C[C@H](c2ccc(Br)cc2)C[C@H](OCCCCO)O1", "inhibition": "8.07%"}, {"molecule": "COc1ccc2[nH]c3nc(SCC(=O)NC4CC4)nnc3c2c1", "inhibition": "-0.29%"}, {"molecule": "O=C(NCc1ccccc1)[C@@H]1CSC2c3ccccc3C(=O)N21", "note": "(stereo partly specified)", "inhibition": "-9.14%"}, {"molecule": "O=C(CCCn1c(SCC(=O)c2ccccc2)nc2ccccc2c1=O)NCC1CCCO1", "note": "(stereo unspecified)", "inhibition": "1.63%"}, {"molecule": "Cc1ccc(S(=O)(=O)N(CC(O)CN2C(=O)NC(C)(C)C2=O)c2cccc([N+](=O)[O-])c2)cc1", "note": "(stereo unspecified)", "inhibition": "-8.62%"}, {"molecule": "Cn1c(-c2ccc(F)cc2)cnc1SCC(=O)NCc1ccco1", "inhibition": "3.48%"}, {"molecule": "CCNS(=O)(=O)c1ccc(CCC(=O)N2CCN(c3cc(Cl)ccc3C)CC2)cc1", "inhibition": "-2.62%"}, {"molecule": "COc1ccc2nc(SCc3ccccc3)nc(C)c2c1", "inhibition": "11.4%"}, {"molecule": "CCN(CC)c1ccc2oc(=O)c(C)nc2c1", "inhibition": "110% (active)"}, {"molecule": "CN(C)c1ccc(N/C=C/C(=O)C(F)(F)F)cc1", "inhibition": "173% (active)"}, {"molecule": "CC(Oc1ccc(Br)cc1)C(=O)NCC(c1ccco1)N1CCCCC1", "note": "(stereo unspecified)", "inhibition": "-5.29%"}, {"molecule": "COc1cccc(CNS(=O)(=O)c2csc(C(N)=O)c2)c1", "inhibition": "-4.82%"}, {"molecule": "CCOc1ccc(C(=O)Nc2ccncc2)cc1", "inhibition": "-2.27%"}, {"molecule": "CC(=O)C1=C(O)C(=O)N(c2ccc(Br)cc2)C1c1ccc([N+](=O)[O-])cc1", "note": "(stereo unspecified)", "inhibition": "-5.58%"}, {"molecule": "COc1ccc([N+](=O)[O-])cc1NCC(=O)c1ccc(C)cc1", "inhibition": "5.63%"}, {"molecule": "Cc1cccc(N2Cc3ccccc3C2=NC(=O)c2ccc(Cl)nc2)c1", "inhibition": "17.6%"}, {"molecule": "COC(=O)C1=CN(Cc2ccc(OC)cc2)C=C(C(=O)OC)C1c1ccc(O)c(OC)c1", "inhibition": "28.7% (active)"}, {"molecule": "CN1CCN(CC(=O)C23CC4CC(CC(C4)C2)C3)CC1", "inhibition": "-0.65%"}, {"molecule": "CC(C)c1nnc(NC(=O)CCC(=O)N2CCN(c3cccc(Cl)c3)CC2)s1", "inhibition": "-2.44%"}, {"molecule": "COc1ccc(S(=O)(=O)NC(C)C(=O)N2CCCCCC2)cc1", "note": "(stereo unspecified)", "inhibition": "2.58%"}, {"molecule": "CC(C)OC(=O)c1ccc(COc2ccc3ccc(=O)oc3c2)o1", "inhibition": "0.87%"}, {"molecule": "CC1=NN(C(N)=S)C(=O)C1N=Nc1cc(Cl)ccc1Cl", "note": "(stereo unspecified)", "inhibition": "-8.59%"}, {"molecule": "O=C(CCS(=O)(=O)c1ccccc1)NC1CCCC1", "inhibition": "-3.67%"}, {"molecule": "COc1cccc(NC(=O)CCNS(=O)(=O)c2ccc3c(c2)oc(=O)n3C)c1", "inhibition": "-10.5%"}, {"molecule": "COc1ccc(C)cc1NC(=O)NCCCCc1ccccc1", "inhibition": "2.71%"}, {"molecule": "Cc1cccc(-n2c(=O)c3c(C)c(C)sc3n(CC(N)=O)c2=O)c1", "inhibition": "-0.9%"}, {"molecule": "COc1cc(OC)c(C(=O)NCc2ccc3c(c2)OCO3)cc1OC", "inhibition": "-7.83%"}, {"molecule": "Cc1cccc(C(=O)OCC(=O)Nc2sc3c(c2C#N)CCC3)c1", "inhibition": "3.25%"}, {"molecule": "Cc1cc2oc(=O)cc(CN(C)Cc3ccc(OC(F)F)cc3)c2cc1Cl", "inhibition": "2.59%"}, {"molecule": "O=C(OCC1OC(Oc2ccc(O)cc2)C(O)C(O)C1O)c1ccccc1", "note": "(stereo unspecified)", "inhibition": "-9.05%"}, {"molecule": "O=C(Cn1c(NCCO)nc2ccccc21)c1ccc(Cl)cc1Cl", "inhibition": "-13.3%"}, {"molecule": "N=c1n(Cc2ccc(Cl)cc2)c2ccccc2n1CC(O)c1ccco1", "note": "(stereo unspecified)", "inhibition": "-2.62%"}, {"molecule": "O=C(NNC(=O)c1cc2c(s1)CCCC2)c1ccccc1", "inhibition": "6.96%"}, {"molecule": "CCCS(=O)(=O)Nc1ccc(-c2cn3c(n2)SCC3)cc1", "inhibition": "-2.75%"}, {"molecule": "CCc1ccccc1NC(=O)c1ccc2snnc2c1", "inhibition": "-10.4%"}, {"molecule": "O=C1CC(Cc2ccc(Cl)cc2)C(=O)N1c1cc(Cl)ccn1", "note": "(stereo unspecified)", "inhibition": "-3.65%"}, {"molecule": "Cc1cccc(N(CC(=O)Nc2ccc(-c3nc4ccc(C)cc4s3)cc2)S(C)(=O)=O)c1", "inhibition": "46.6% (active)"}, {"molecule": "CCOc1cccc(SCc2noc(C(=O)NC(C)C)c2C(=O)O)c1", "inhibition": "29.7% (active)"}, {"molecule": "COc1ccc(-c2nn(-c3ccccc3)cc2/C=C2/SC(=S)N(CCCC(=O)O)C2=O)c(C)c1", "inhibition": "5.71%"}, {"molecule": "CC(C)c1ccc(NC(=S)NC2CC3C=CC2C3)cc1", "note": "(stereo unspecified)", "inhibition": "-1.5%"}, {"molecule": "CCc1ccccc1OCC(=O)Nc1ccc2c(c1)OCCO2", "inhibition": "-5.94%"}, {"molecule": "CC(=O)Nc1ccc(NC(=S)NC(=O)c2ccc([N+](=O)[O-])c(C)c2)cc1", "inhibition": "-0.91%"}, {"molecule": "Cc1ccc(O)c(-c2cc(C(=O)Nc3c(C)n(C)n(-c4ccccc4)c3=O)[nH]n2)c1", "inhibition": "8.89%"}, {"molecule": "CCOc1ccc(-c2cn(S(=O)(=O)c3cccc4nsnc34)nc2N)cc1", "inhibition": "3.63%"}, {"molecule": "O=C(COc1ccc(/C=N/NC(=O)c2ccc(O)cc2)cc1)Nc1ccc([N+](=O)[O-])cc1", "inhibition": "52.6% (active)"}, {"molecule": "CCCn1c2ccccc2c2cnn(CC(=O)NCCCN3CCCCC3CC)c(=O)c21", "note": "(stereo unspecified)", "inhibition": "-11.4%"}, {"molecule": "COc1ccc(C)cc1NC(=O)NCc1ccccn1", "inhibition": "110% (active)"}, {"molecule": "Cc1ccc2c(C)c(C(=O)N(C)Cc3ccncn3)oc2c1C", "inhibition": "3.76%"}, {"molecule": "CC(=O)n1cc([C@@H]2C=C(C(=O)N3CCN(Cc4ccc5c(c4)OCO5)CC3)O[C@H](OCc3ccc(CO)cc3)C2)c2ccccc21", "inhibition": "-9.33%"}, {"molecule": "CCCCNC(=O)C1(O)c2ccccc2NC(=O)N1c1ccc(Cl)cc1", "note": "(stereo unspecified)", "inhibition": "-19.8%"}, {"molecule": "CC(CCN1CCN=C1N(C)C)c1ccccc1", "note": "(stereo unspecified)", "inhibition": "-6.72%"}, {"molecule": "COc1ccc(CCNC(=S)N2CCN(S(=O)(=O)c3ccc(F)cc3)CC2)cc1", "inhibition": "34.3% (active)"}, {"molecule": "Cc1cc(C)cc(NC(=O)NCc2ccccn2)c1", "inhibition": "-7.86%"}, {"molecule": "CC(=O)c1ccc(NC(=O)C2CC(=O)Nc3nc4ccccc4n32)cc1", "note": "(stereo unspecified)", "inhibition": "-7.52%"}, {"molecule": "COc1ccc(C(=O)OCC(=O)c2ccc(Cl)s2)c(OC)c1OC", "inhibition": "-6.57%"}, {"molecule": "O=C(CN1CCCCC1)N1c2ccccc2Sc2ccc(C(F)(F)F)cc21", "inhibition": "-8.22%"}, {"molecule": "Nc1nnc(SCC(=O)Nc2ccc3nc(SCC(=O)Nc4ccccc4)sc3c2)s1", "inhibition": "45.6% (active)"}, {"molecule": "Cc1ccccc1CCN(CC(=O)NC1CCCCC1)C(=O)c1csnn1", "inhibition": "3.08%"}, {"molecule": "Cn1c(=O)[nH]c(=O)c2c1[nH]c(=S)n2Cc1ccccc1", "inhibition": "9.15%"}, {"molecule": "COc1ccccc1NC(=O)CSc1nc2sc3c(c2c(=O)n1-c1ccccc1)CCN(C)C3", "inhibition": "-6.51%"}, {"molecule": "CCCn1nnnc1NCc1ccc(CC)cc1", "inhibition": "10.3%"}, {"molecule": "Cc1ccc(CNC(=O)c2cccnc2Cl)cc1", "inhibition": "-0.4%"}, {"molecule": "COc1ccc(C(C(=O)NC2CCCC2)N(CCCO)C(=O)Cn2nnc(-c3ccc(C)o3)n2)cc1", "note": "(stereo unspecified)", "inhibition": "-26.3%"}, {"molecule": "COc1ccc(S(=O)(=O)N2CCCCCC2)cc1C(=O)OCC(=O)Nc1cc(C)on1", "inhibition": "-10.6%"}, {"molecule": "CCOc1cccc(NC(=O)Cn2nc(-c3ccc4c(c3)OCCO4)ccc2=O)c1", "inhibition": "35% (active)"}, {"molecule": "COc1ccc2c(c1)C(C)=CC(C)(C)N2C(=O)CNCc1ccc2c(c1)OCO2", "inhibition": "3.99%"}, {"molecule": "Cc1[nH]n(C(N)=S)c(=O)c1N=Nc1ccc(Cl)cc1Cl", "inhibition": "27.7% (active)"}, {"molecule": "C=CCN(c1ccc(Cl)cc1)S(=O)(=O)c1cccc(C(=O)OCC(=O)N(C)C)c1", "inhibition": "11.1%"}, {"molecule": "CCOc1ccc(S(=O)(=O)N2CCN=C2Cc2ccccc2)cc1C", "inhibition": "4.47%"}, {"molecule": "CN(C)[C@@H]1C(=O)C(C(N)=O)=C(O)[C@@]2(O)C(=O)C3=C(O)c4c(O)ccc(Cl)c4[C@@H](O)[C@H]3C[C@@H]12", "inhibition": "14.1%"}, {"molecule": "CCOc1ccc(C(C(=O)NCCOC)N(CCOC)C(=O)CCC(=O)Nc2ccccn2)cc1", "note": "(stereo unspecified)", "inhibition": "-5.61%"}, {"molecule": "O=C(Nc1cccc(Br)c1)c1ccc2snnc2c1", "inhibition": "-4.42%"}, {"molecule": "Cc1ccc(NS(=O)(=O)c2ccc3c(c2)n(C)c(=O)c(=O)n3C)c(C)c1", "inhibition": "-9.29%"}, {"molecule": "CCOc1ccc(OCC)c(NC(=O)C(NS(=O)(=O)c2ccc3c(c2)oc(=O)n3C)C(C)C)c1", "note": "(stereo unspecified)", "inhibition": "38% (active)"}, {"molecule": "CCOCCCN(C)C1CCN(C(=O)c2oc3ccccc3c2NC(=O)Cc2cccc([N+](=O)[O-])c2)CC1", "inhibition": "-6.1%"}, {"molecule": "O=C(N/C(=C/c1ccc(Cl)cc1)C(=O)N1CCCCC1)c1ccco1", "inhibition": "7.31%"}, {"molecule": "CCOc1cc(C2C(C(=O)c3ccco3)=C(O)C(=O)N2Cc2ccccc2)ccc1O", "note": "(stereo unspecified)", "inhibition": "1.15%"}, {"molecule": "O=C(COC(=O)c1ncc(Cl)c(Cl)c1Cl)NCc1cccs1", "inhibition": "4.36%"}, {"molecule": "C/C(=N\\N=C(N)N)c1ccc(Cl)cc1", "inhibition": "39.1% (active)"}, {"molecule": "Cc1ccc(O)c(/C=N/NC(=O)COc2ccc3c(C)cc(=O)oc3c2)c1", "inhibition": "27.9% (active)"}, {"molecule": "Cc1ccc(OCCC(=O)OCC(=O)N2c3ccccc3NC(=O)C2(C)C)cc1", "inhibition": "-1.98%"}, {"molecule": "COc1ccc(NC2CCCN(C(=O)c3ccncc3)C2)cc1", "note": "(stereo unspecified)", "inhibition": "5.52%"}, {"molecule": "COc1ccccc1C(=O)COC(=O)CNS(=O)(=O)c1ccc(NC(C)=O)cc1", "inhibition": "0.54%"}, {"molecule": "COc1ccc(-c2cc(=O)oc3cc(OCC(=O)N(C)C4CCS(=O)(=O)C4)ccc23)cc1", "note": "(stereo unspecified)", "inhibition": "-3.28%"}, {"molecule": "CC(C)NC(=O)NC(=O)COC(=O)c1ccc(NC(=O)CC#N)cc1", "inhibition": "8.39%"}, {"molecule": "CC(=O)c1c(C)[nH]c(C(=O)OCC(=O)Nc2sc3c(c2C#N)CCCC3)c1C", "inhibition": "42.2% (active)"}, {"molecule": "CSc1nnc(SCc2nc3sc(C(=O)O)c(C)c3c(=O)[nH]2)s1", "inhibition": "4.86%"}, {"molecule": "COc1ccc(NC(=O)NCc2ccc3c(c2)OCO3)c(OC)c1", "inhibition": "71.6% (active)"}, {"molecule": "CCc1nccn1S(=O)(=O)c1cccc([N+](=O)[O-])c1", "inhibition": "31.4% (active)"}, {"molecule": "O=C(CN1CCSCC1)N/N=C/c1ccc(F)cc1", "inhibition": "10.8%"}, {"molecule": "O=C(CCC(=O)OCc1cccc(C(=O)Oc2ccccc2)c1)Nc1cccc2ccccc12", "inhibition": "0.44%"}]}]}
